Here are results for 47 compounds from PubChem BioAssay (NCI).

This is part of a sample that, as a whole, favours compounds with a hit. Of some 79,000 tested, about 15% had one in any assay. Values without a mark were called inactive. Active and inactive are the calls of the source. No stated cut-off is given here; in the data, active means growth inhibition above about 70%; inactive means the rest.

Assay [1] can be described thus: NCI Yeast Anticancer Drug Screen. Data for the rad50 strain (AID 155).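 Further: 0% = growth of vehicle-only cultures of the same strain.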 Particulars: S. cerevisiae rad50 strain growth inhibition; at 50.0 µM; hits give high values. The gist of the method:
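DNA repair mutant yeast, compound exposure, growth read-out; inhibition is taken relative to vehicle.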

Assay [2] can be described thus: NCI Yeast Anticancer Drug Screen. Data for the mec2-1 strain (AID 157). Particulars: S. cerevisiae mec2-1 strain, at 50.0 µM, hits give high values. The gist of the method: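 Vehicle-treated cultures served as reference for growth inhibition of compound-exposed mec2-1 yeast.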
Assay [3] is described as follows: NCI Yeast Anticancer Drug Screen. Data for the sgs1 mgt1 strain (AID 161).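 Further: 0% = growth of cultures given vehicle only.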 Particulars: S. cerevisiae sgs1 mgt1 strain, at 50.0 µM, hits give high values. In short, it runs like this: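 Test agents were incubated with a DNA-repair-mutant yeast strain. Growth was then read and compared against vehicle-treated controls.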
The nature of assay [4]: NCI Yeast Anticancer Drug Screen. Data for the cln2 rad14 strain (AID 165).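 Further: 0% = growth equal to vehicle treated cultures.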 Particulars: S. cerevisiae cln2 rad14 strain, at 50.0 µM, hits give high values. In short, it runs like this:
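Each compound was tested on cln2 rad14 yeast. Inhibition of growth was calculated against vehicle-exposed controls.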

The nature of assay [5]: NCI Yeast Anticancer Drug Screen. Data for the bub3 strain (AID 167). Particulars: S. cerevisiae bub3 mutant strain, at 50.0 µM, hits give high values. The gist of the method:
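In this screen, a yeast mutant lacking normal mitotic checkpoint function is challenged with compound. Relative growth versus vehicle gives the inhibition value.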

A short description of assay [6]: NCI Yeast Anticancer Drug Screen. Data for the mlh1 rad18 strain (AID 175). The note with it: S. cerevisiae mlh1 rad18 strain growth inhibition; at 50.0 µM; hits give high values. The gist of the method: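 Vehicle-treated cultures served as the reference for growth inhibition in a yeast strain carrying DNA damage repair alterations exposed to each compound.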

Turning to `COc1cccc(N(CN2C(=O)CCC2OC)C(C)=O)c1` (configuration not stated), the growth inhibition is 4.2% in assay [1]; 7.35% in assay [2]; 12.9% in assay [3]; 19.3% in assay [4]; -7.35% in assay [5]; -31.4% in assay [6].
Turning to `O=c1c(=[n+]2ccc(=C([O-])c3ccccc3)cc2)/c(=N/S(=O)(=O)c2ccccc2)c(=O)c2ccccc12`, the growth inhibition in assay [1] is 19.2%; in assay [2], 33.1%; in assay [3] it was 39.8%; in assay [4], 7%; in assay [6], 26.4%.
For `Cc1ccc(C)c(NC(=O)OC/C=C/c2ccccc2)c1` the same measures were -1.2%, 29.2%, 19.9%, -10.9% and 41.2%.
For `O=C1c2ccccc2C(=O)N1/N=C1/SC(=Nc2ccccc2)C(=Nc2ccccc2)N1c1ccccc1` the same measures were 6.3%, 0%, 15%, 26.4% and 20.1%.
For `C[N+](C)(CCO)CCN1c2ccccc2Sc2ccccc21` the same measures were -3.1%, -17.5%, 10.2%, -23.6% and -3.7%.
As for `N#CCc1ccccc1C(C#N)C(=O)CCC(=O)C(C#N)c1ccccc1CC#N` (configuration not stated), the growth inhibition is 45.6% in assay [1]; 26.1% in assay [2]; 22.6% in assay [3]; -28.4% in assay [4]; 44.7% in assay [6].
For `CCCCN(CCCC)CC(O)c1cc2ccc(Cl)cc2nc1-c1ccc(Cl)cc1` (configuration not stated) the same measures were 65.2%, 41.7%, 85.5% (active), 8.35% and 78.8% (active).
For `O=C(c1ccccc1)c1oc(CO)cc(=O)c1O` the same measures were -1%, -12%, -4.35%, -48.1% and -16.1%.
For `O=C(Cc1ccccc1)NC(=O)Nc1ccccc1` the same measures were -7.5%, -10.2%, -8.4%, -0.15% and 0.4%.
Turning to `CC(C)(C)NC(=O)Oc1ccc2ccccc2c1`, the growth inhibition is 1.75% in assay [1]; -14.6% in assay [2]; -6% in assay [3]; -84.9% in assay [4]; -15.7% in assay [6].
For `CCOP(=O)(OCC)C1C(C)N1C(=O)Nc1ccccc1` (configuration not stated), the growth inhibition in assay [1] was 1.4%; in assay [2], -4.15%; in assay [3] it was -8.1%; in assay [4], 5%; in assay [6], -17.4%.
For `Nc1nnc2nc(CC(=O)c3ccccc3[N+](=O)[O-])c(CC(=O)c3ccccc3[N+](=O)[O-])nn12` the same measures were 1%, 6.05%, 18.1%, -13.3% and 8.8%.
For `Cn1c(=O)c(CC(O)C(Cl)(Cl)Cl)nc2ccccc21` (configuration not stated) the same measures were 20.6%, 23.6%, 3.4%, 3.75% and 31.7%.
For `ClCc1c(-c2ccccc2)nn(-c2ccccc2)c1CCl` the same measures were 8.65%, 14.2%, 38.5%, 6.05% and 37%.
`CN(C)C=Nc1cccc2c1NSN2`: the growth inhibition in assay [1] is 5.5%; in assay [2], -6.4%; in assay [3], -1.35%; in assay [4], 29.1%; in assay [6], 33.1%.
On the same counts, the results for `CCCCCCCCCCCCCCCCCCNC(=O)Nc1cc(C(C)C)ccc1C` are -13.3%, -22.1%, -14.8%, -47.1% and -30.6%.
On the same counts, the results for `O=C(O)C12CCCCC1CCCC2` (configuration not stated) are 11.4%, 31.2%, -6.25%, 26.1% and 10.7%.
For `O=C(CN1CCCCC1)NC(=O)c1ccccc1` the same measures were -8.8%, -11.6%, -7.8%, -9.15% and -7.5%.
For `Fc1ccc(F)c(C(Nc2nncs2)Nc2nncs2)c1`, the growth inhibition in assay [1] is 7.3%; in assay [2], -8.75%; in assay [3] it was 7.75%; in assay [4], 2.4%; in assay [6] it was 7.85%.
For `CCN1C(=O)/C(=C/c2ccc(OCC(=O)O)cc2)SC1=S` the same measures were -6.9%, -10.9%, 0.35%, -44.9% and -9.65%.
On the same counts, the results for `O=C(COc1cc(Cl)c(Cl)cc1Cl)Oc1ccccc1` are -0.3%, 4.95%, 7.65%, -8.85% and 3.6%.
On the same counts, the results for `CCN(CC)CCC(=O)O[C@H]1CC[C@H](CC(C)[C@H]2CC(=O)C(C)C=C(C)[C@H](OC(=O)CCN(CC)CC)C(OC)C(=O)[C@@H](C)CC(C)/C=C/C=C/C=C(C)C(OC)CC3CC[C@H](C)[C@](O)(O3)C(=O)C(=O)N3CCCCC3C(=O)O2)CC1OC` (some centres not stated) are 89.6% (active), 91.8% (active), 92.8% (active), 89.3% (active) and 86.5% (active).
As to `O=C(c1ccccc1)C12CCC3CC(CC(C3)C1)C2`, the growth inhibition was -18.1% in assay [1]; 8.25% in assay [2]; 11.5% in assay [3]; 6.05% in assay [4]; 9.65% in assay [6].
As to `COC(=O)[C@H]1[C@H]2C[C@@H]3c4[nH]c5ccccc5c4CCN3C[C@H]2C[C@@H](OC(=O)c2cc(OC)c(OC)c(OC)c2)[C@@H]1OC`, the growth inhibition in assay [1] is 15.8%; in assay [2] it was -7.35%; in assay [3] it was 17.1%; in assay [4], 5.6%; in assay [5], 18.5%; in assay [6], 17.3%.
Turning to `C/C(CC(=O)c1ccccc1)=C1\C(=O)NN(c2ccccc2)C1=O`, the growth inhibition in assay [1] was 60.5%; in assay [2] it was 47.5%; in assay [3], 67.7%; in assay [4], 56.9%; in assay [6], 60.1%.
On the same counts, the results for `O=C1c2ccccc2C(=O)C2CC(c3ccccc3)=CCC12` (configuration not stated) are 10.6%, 10.1%, -5.8%, -35.6% and 0.9%.
On the same counts, the results for `N=C(N)/N=C(/C=C/c1ccccc1)CC1OC(=O)c2ccccc21` (configuration not stated) are -6.95%, -10.7%, -22.6%, -2.85% and -24.3%.
For `COC(=O)c1cc(OC)c(O)c(OC)c1` the same measures were -1.3%, -0.4%, 16.6%, -12.3% and -19.9%.
Take `C=C(Cl)COC(=O)C(C)O` (configuration not stated): the growth inhibition was 3% in assay [1]; -12.2% in assay [2]; -7.55% in assay [3]; 24.4% in assay [4]; 8.95% in assay [6].
On the same counts, the results for `Cc1noc2ncnc(NCCCN(C)C)c12` are 13.4%, 4.3%, -0.8%, -6.95% and -0.9%.
On the same counts, the results for `CCOC(=O)C12CCCC1(O)N(NC(=O)c1ccccc1)C(C)=C2C(=O)OC` (configuration not stated) are 10.8%, 21.6%, 6.3%, -56.5% and -10.2%.
For `O=C1C=C/C(=N\N=C(c2ccccc2)c2ccccc2)O1` the same measures were -38.1%, -67.8%, -49.6%, 7.45% and -28.2%.
Consider `O=C(NCc1ccc([N+](=O)[O-])cc1)c1ccccc1`, for which the growth inhibition in assay [1] was 4.15%; in assay [2], 4.45%; in assay [3], -6.4%; in assay [4], 10.1%; in assay [6], 6.7%.
On to `CCCc1cc2c3c(c(=O)oc2cc1O)CCCCC3`, for which the growth inhibition was -17.9% in assay [1]; 19.4% in assay [2]; 4.7% in assay [3]; -22.5% in assay [4]; -14.3% in assay [6].
On the same counts, the results for `CSC(C(OC(C)=O)C(OC(C)=O)C(OC(C)=O)C(COC(C)=O)OC(C)=O)n1cnc2c(=S)nc[nH]c21` (configuration not stated) are 26.4%, -12.4%, -11.6%, 13.2% and 1.95%.
For `CC(=O)Nc1nnc(SCc2ccccc2)s1` the same measures were 9%, 6.35%, -4.4%, -10% and -20.6%.
On to `Cc1cc2ccccc2c[n+]1CC(=O)CC([O-])(C(F)(F)F)C(F)(F)F`, for which the growth inhibition was 2.85% in assay [1]; 3.25% in assay [2]; -5.65% in assay [3]; 4.1% in assay [4]; -14.9% in assay [6].
Consider `O=c1ccnc2ccc3n[nH][nH]c3c12`, for which the growth inhibition was -18.4% in assay [1]; -20.2% in assay [2]; -7.65% in assay [3]; 3.55% in assay [4]; 1.1% in assay [6].
For `COC(=O)C1C(C(=O)OC)C(C(=O)OC)C1C(=O)OC` (configuration not stated) the same measures were 1.6%, -0.35%, -0.45%, 9.5% and 26.9%.
`O=CN1CCN(C=S)CC1`: the growth inhibition in assay [1] is -14%; in assay [2], -10.2%; in assay [3], -9.9%; in assay [4] it was 3.75%; in assay [6], -15.4%.
On the same counts, the results for `CC[O-].CC[O-].O=C([CH-]C(=O)c1ccccc1)CCCCCCC(=O)[CH-]C(=O)c1ccccc1.[Ti+4]` are -39.5%, -13.7%, -33.5%, -4.7% and -17.7%.
Take `O=C(Nc1cccc(C(F)(F)F)c1)OCCOc1ccc(Cl)cc1`: the growth inhibition in assay [1] is 99.2% (active); in assay [2] it was 99.3% (active); in assay [3] it was 99.2% (active); in assay [5] it was 99% (active); in assay [6] it was 98% (active).
For the compound `CCCCCCSC#N`, the growth inhibition in assay [1] is 34.8%; in assay [2], 13.9%; in assay [3], -8.75%; in assay [5], 15.2%; in assay [6], 7.05%.
On the same counts, the results for `O=C(CCC(=O)Nc1cccc(Cl)c1)CC(=O)c1ccc(F)cc1` are -11.2%, -1.8%, 6.3%, -0.85% and -4.85%.
For the compound `O=P(O)(O)OC1C(OP(=O)(O)O)C(OP(=O)(O)O)C(OP(=O)(O)O)C(OP(=O)(O)O)C1OP(=O)(O)O.[Zn+2]` (configuration not stated), the growth inhibition in assay [1] is -24.7%; in assay [2], -4.8%; in assay [3], -16.6%; in assay [5], -23%; in assay [6] it was -6.2%.
On the same counts, the results for `Cc1cc[n+](-c2nc3c([O-])n(C)c(=O)n(C)c-3n2)cc1` are 0.65%, 10.6%, 6%, 8.95% and 19.4%.
For `O=C(Nc1ccc([N+](=O)[O-])cc1)c1ccc(Cl)cc1` the same measures were -4.7%, 7.75%, -1.35%, 5.15% and -36.5%.
